Measured values taken from the supplement of paper PMC6555819.

How the values were obtained:
Assay in all cases: PBM binding z-score (relative to random genomic background probes); higher = stronger binding; sequences stand for … in GC…GCGATTGACAGCGTAGAATGAAGG
[1] = system: PPARg:RXRa DBDmut IVT, anti-RXR (DBD mutation: RXRa K156A/R161A, NR concentration 270 nM, RXRa partner concentration 90 nM)
In short: (§1)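 Ligand-free nuclear receptor dimers were applied to custom Agilent 4×180K protein-binding microarrays whose double-stranded probes carried direct-repeat seeds, single-nucleotide variants, half-site ablations and random human genomic background sequences in 34-nt variable regions. Incubation lasted 1 h. Binding z-scores were computed against the random background probes from regression-normalized fluorescence.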

[2] = system: PPARg:RXRa IVT, anti-PPARg (NR concentration 270 nM, RXRa partner concentration 90 nM)
In short: as §1

[3] = system: PPARg DBDmut:RXRa IVT, anti-PPARg (DBD mutation: PPARg1 K132A/R137A, NR concentration 270 nM, RXRa partner concentration 90 nM)
In short: as §1

[4] = system: PPARg DBDmut IVT, anti-PPARg (DBD mutation: PPARg1 K132A/R137A, NR concentration 270 nM)
In short: as §1

[5] = system: PPARg homodimer (NR concentration 180 nM)
In short: as §1

[6] = system: PXR:RXRa (NR concentration 270 nM, RXRa partner concentration 90 nM)
In short: as §1

[7] = system: PXR homodimer (NR concentration 270 nM)
In short: as §1

[8] = system: RARa:RXR (NR concentration 270 nM, RXRa partner concentration 90 nM)
In short: as §1

[9] = system: RARa homodimer (NR concentration 270 nM)
In short: as §1

[10] = system: RARb:RXRa (NR concentration 270 nM, RXRa partner concentration 90 nM)
In short: as §1

[11] = system: RARb homodimer (NR concentration 270 nM)
In short: as §1

[12] = system: RARg:RXRa (NR concentration 270 nM, RXRa partner concentration 90 nM)
In short: as §1

[13] = system: RARg homodimer (NR concentration 270 nM)
In short: as §1

[14] = system: RXRa DBDmut IVT, anti-RXR (DBD mutation: RXRa K156A/R161A, NR concentration 90 nM)
In short: as §1

[15] = system: RXRa homodimer (NR concentration 180 nM)
In short: as §1

[16] = system: THRa:RXRa (NR concentration 90 nM, RXRa partner concentration 90 nM)
In short: as §1

[17] = system: THRa homodimer (NR concentration 90 nM)
In short: as §1

[18] = system: VDR homodimer (NR concentration 270 nM)
In short: as §1

Sequence | PBM binding z-score [1] | PBM binding z-score [2] | PBM binding z-score [3] | PBM binding z-score [4] | PBM binding z-score [5] | PBM binding z-score [6] | PBM binding z-score [7] | PBM binding z-score [8] | PBM binding z-score [9] | PBM binding z-score [10] | PBM binding z-score [11] | PBM binding z-score [12] | PBM binding z-score [13] | PBM binding z-score [14] | PBM binding z-score [15] | PBM binding z-score [16] | PBM binding z-score [17] | PBM binding z-score [18]
TCTTGTAGATCAAGCAGGTCAAGAAAGCCTGAGT | 1.73 | 1.75 | 0.414 | -0.0194 | 0.82 | 1.7 | 0.497 | 1.91 | 0.192 | 1.79 | 2.28 | 1.43 | 1.35 | 0.714 | 1.66 | 2.01 | 0.223 | 0.53
TCTTGTAGATCAATAGAGGTTAAGACAGTGCGCT | 1.86 | 0.857 | 0.686 | 0.616 | 0.896 | 2.24 | 0.168 | 1.71 | 0.602 | 0.993 | 1.01 | 0.969 | 0.534 | 0.854 | 1.44 | 2.36 | -0.216 | 0.0474
TCTAGTTGGTCACGGCGGTCACACACGACGGGTA | 2.36 | 3.13 | 1.09 | 1.25 | 1.16 | 0.555 | 0.174 | 0.871 | 0.669 | 2.52 | 2.92 | 2.1 | 2.76 | 0.889 | 1.34 | 0.79 | 0.372 | 0.652
GCAGACAGGTGGAACGCAGGTAACTCAGGGTGGC | -0.523 | -0.717 | -1.02 | -1.2 | -0.728 | -0.719 | -0.596 | -0.428 | -1.35 | -0.55 | -0.721 | -0.378 | -0.569 | -0.849 | -0.144 | 0.751 | -0.601 | -0.591
GCGACTGGGGCATCAGCAGGTAACCATAACTTAA | 3.85 | 3.1 | -0.465 | -0.924 | 0.206 | -0.194 | -0.176 | 0.582 | -0.479 | 0.352 | 0.543 | 0.292 | 0.296 | 0.0904 | 0.119 | 0.856 | 0.168 | -0.668
ATCGAAAGGTCGAGGTGACTATAGAGAAAGGGAA | 0.438 | 2.86 | 1.24 | 0.771 | 1.35 | 2.56 | 0.185 | 3.53 | 0.636 | 4.21 | 2.73 | 4.4 | 4.53 | 1.37 | 4.45 | 2.9 | 0.607 | 0.269
GGAACGAGGGGATTCGAGTTGATAGCATGGCGAT | 0.388 | -0.0839 | -1.62 | -0.321 | -1.3 | 0.0775 | -0.14 | -0.588 | -0.71 | -0.414 | -0.999 | -0.337 | -0.0526 | -0.0556 | -0.258 | 0.618 | -0.631 | 0.0927
ATATGTAGGTTAACGGTCATTCAGGTTGGTTCGC | 8.01 | 8.1 | 3.09 | 2.01 | 2.2 | 1.84 | 0.701 | 2.01 | 0.573 | 2.41 | 2.72 | 2.13 | 2 | 1.34 | 1.88 | 1.62 | 0.747 | 1.84
ACTAGTTGGTCAGCAGAGGTCACACACAATTCGG | 1.92 | 3.43 | 1.09 | 0.493 | 3.51 | 5.73 | 1.6 | 5.96 | 2.56 | 4.17 | 5.13 | 5.03 | 5.13 | 1.14 | 5.43 | 4.52 | 2.95 | 3.3
ATATGTAGGTTAGCTGGGGTCACTCAGACTAGGC | 6.74 | 6.02 | 1.28 | 0.639 | 2.37 | 5.85 | 2.05 | 5.16 | 0.798 | 3.22 | 4.11 | 4.29 | 3.51 | 1.52 | 5.23 | 5.18 | 3.2 | 2.95
CCGACTGGGTCAAGGTTACCATAACGCACAGCCA | 5.21 | 5.93 | 0.445 | -0.0986 | 1.69 | 2.17 | 0.366 | 2.76 | 0.448 | 3.62 | 3.15 | 3.98 | 4.05 | 0.852 | 3.59 | 2.83 | 1.51 | 1.02
TCATATAGGTAAAGGTGAATGTCGAACGATATGA | 3.9 | 4.33 | 0.991 | 1.7 | 1.02 | 0.695 | 0.181 | 1.46 | 0.501 | 1.87 | 1.3 | 1.37 | 1.21 | 0.686 | 1.9 | 1.16 | -0.293 | -0.0294
CCTCGGAGGACAACAGGAGTTCAGAGCTGCCAGA | -0.298 | -1 | -2.34 | -1.22 | 0.513 | 1.92 | 1.78 | 0.366 | 0.371 | 1.67 | 1.91 | 1.7 | 1.9 | 0.979 | 0.335 | 1.17 | -0.102 | 2.95
TCATACAGGTAAAGGTGAAAGTCGAACGATATGA | 2.37 | 2.45 | 1.8 | 0.696 | 0.957 | 1.03 | 0.178 | 1.82 | 1.18 | 2.19 | 1.73 | 1.78 | 1.69 | 1.17 | 2.23 | 1.46 | 0.0499 | 0.141
TCAGACAGGTGAAGGTAATTCAGGTACGCAGTCG | 2.77 | 1.13 | 0.166 | 0.166 | 1.05 | 0.684 | 0.0937 | 1.21 | 0.385 | 1.08 | 0.916 | 0.717 | 0.626 | 1.5 | 1.08 | 1.81 | 0.574 | 0.38
TTACGAAGGTGAGCTGAGGTCGTTGATCCAACTC | 0.758 | 1.28 | -0.294 | -0.134 | 0.215 | 5.29 | 0.95 | 1.56 | -0.794 | 1.79 | 1.6 | 1.37 | 1.23 | 0.439 | 1.27 | 4.56 | 1.78 | 2.57
